Data: the supplement of paper PMC10338343
± gives the standard deviation. Over roughly 3,000 sequences, “pre-steady-state target cleavage rate” has its median near 0.0079; the highest 2% begin near 0.2. This is one part of a sample in which the highest values are shown more often than they occur.

tested on: MILI (PIWIL2) piRISC loaded with piRNA #2 (26 nt); experiment: pre-steady-state target cleavage rate (min^-1); MIWI and MILI are mouse PIWI proteins and EfPiwi is from a freshwater sponge; tags in brackets are library labels; higher = faster piRNA-guided slicing of the target; conditions: guide: piRNA #2 5'p-UUAGGUAACCCAGUAGAUCCAGAGGA; auxiliary factor: 500 nM mouse GTSF1
Experimental: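 Cleave-'n-Seq: a library of target RNAs (target site embedded in constant flanks, ACAGCATTCCGCGTTAGTGATATCCG... 5' flank; DNA-blocked outside the site) at 0.1 nM was incubated with 1 nM active mouse MILI or MIWI piRISC (synthetic 5'-monophosphorylated piRNA guide) with or without 500 nM mouse GTSF1 at 33 °C for 1 min to 16 h. Uncleaved targets were sequenced and normalised to non-target controls, and the pooled three trials were fitted to a burst-and-steady-state model to give the pre-steady-state cleavage rate (min^-1; k3 is constrained to at most 1e-4). Sequence is the target site only; target names encode pairing extent (gX:gY) and contiguous / 1-mismatch / 2-mismatch / bulge geometry. Fits with R² ≤ 0 are excluded.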

Row | Sequence | pre-steady-state target cleavage rate
1 | CUUAAGGUGUGGAUCAACUGGGUUACCUAA | 0.014 ± 0.0076
2 | CUUAAGGAGUGGAUCUACUGGGUUACCUAG [g2:g21:cont:t1G] | 0.0456 ± 0.013
3 | CUUAAGCACUGCAUCUACUGGGUUACCUAA | 0.0725 ± 0.015
4 | CUUAACCUCUCGAUCUACUGGGUUUCCUAA | 0.138 ± 0.035
5 | CUUAAGCUCAGGAUCUACUGGGUUUCCUAA | 0.0265 ± 0.01
6 | CUUAAGGUCUGCAUCUACUGGGUUACCUAA | 0.0733 ± 0.018
7 | CUUAUCCUCUGGACUCUACUGGGUUACCUAA | 0.0887 ± 0.019
8 | CUUAAGCCUGGAUCUACUGGGUUACCUAA | 0.104 ± 0.026
9 | CUUAUCCUCUGGAUCUACUGGGUUACCUUA | 0.13 ± 0.026
10 | CUUAUCCUCUGAGAUCUACUGGGUUACCUAA | 0.106 ± 0.02
11 | CUUAAGCUCUGGAUCUACCGGGUUACCUAA | 0.0213 ± 0.0061
12 | CUUAAGCUCAGGAUCUACUGCGUUACCUAA | 0.0105 ± 0.0058
13 | CUUAUCCUCUGGAUCUUCUGGGUUACCUAA | 0.105 ± 0.019
14 | CUUAAGCUCUGGAUCUACUGGGCUUACCUAA | 0.019 ± 0.0061
15 | CUUAACCUCUGGAUCUUCUGGGUUUCCUAA | 0.243 ± 0.083
16 | CUUAACCUCUGGAUCUGCUGGGUUACCUAA | 0.097 ± 0.028
17 | CUUAACCACUGCAUCUACUGGGUUACCUAA | 0.0927 ± 0.018
18 | CUUAUCCUCUGGAUGUAGUGGGUUACCUAA | 0.0679 ± 0.01
19 | CUUAGCCUCUGGAUCUACUGGGUUACCUAA | 0.218 ± 0.05
20 | CUUAUCCUCUGGAUCUACUGGGUUAUCUAA | 0.0884 ± 0.015

Row | Sequence | pre-steady-state target cleavage rate
21 | CUUAACCUCUGGAUCUCUGGGUUACCUAA | 0.00889 ± 0.0054
22 | CUUAACCUCUGGAUCUACUGGGUUUCCUAA | 0.224 ± 0.062
23 | CUUAAGCUCUGGAUCUACUGGGUUAGCUAA | 0.094 ± 0.018
24 | CUUAAGGACUGCAUCUACAGGGUUACCUAA | 0.0435 ± 0.015
25 | CUUAAGGUCUGGACUCUACUGGGUUACCUAA | 0.0367 ± 0.014
26 | CUUAACCUCUCGAUCUACUGGGUUACGUAA | 0.052 ± 0.017
27 | CUUAAGGAGACCUACUACUGUGGUUACCUAA | < 0.0001
28 | CUUAAGGACAGGAUCUACAGGGUUACCUAA | 0.0375 ± 0.014
29 | CUUAAGCUCUGGAUCUACUGGGUUUGCUAA | 0.144 ± 0.031
30 | CUUAACGUCUGCAUCUACUGGGUUACCUAA | 0.126 ± 0.02
31 | CUUAUCCUCUGGAGCUACUGGGUUACCUAA | 0.238 ± 0.052
32 | CUUAUCCUCUGUAUCUACUGGGUUACCUAA | 0.0865 ± 0.015
33 | CUUAAGCUCUGGAUCUACUGGGUGUACCUAA | 0.0345 ± 0.0091
34 | CUUAACCUCUGAUCUACUGGGUUACCUAA | 0.0852 ± 0.019
35 | CUUAUCCUCUGGAAUCUACUGGGUUACCUAA | 0.156 ± 0.035
36 | CUUAAGCACUCGAUCUACUGGGUUACCUAA | 0.417 ± 0.15
37 | CUUAAGGAGUGGAUCUUCUGGGUUACCUUA | 0.014 ± 0.007
38 | CUUAUCCUCUGGUUCUACUGGGUUUCCUAA | 2.2 ± 1.7
39 | CUUAAGGACUGGAUCUACUGGGUUACCUAG [g2:g22:cont:t1G] | 0.0474 ± 0.017
40 | CUUAAGGACUGGAUCUAUUGGGUUACCUAA | 0.0187 ± 0.0078

Row | Sequence | pre-steady-state target cleavage rate
41 | CUUAUCCUCUGCAUCUACUGGGUUACCUUA | 0.466 ± 0.13
42 | CUUAUCCUCUGGAACUACUGGGUUACGUAA | 0.197 ± 0.068
43 | CUUAUCCUCUGGAGUCUACUGGGUUACCUAA | 0.175 ± 0.039
44 | CUUAUCCUCUGGAUCUACUGGGUUACCUA | 0.159 ± 0.032
45 | CUUAAGGAGAGGAUCUACUGGGUUACCUAA [g2:g20:cont:t1A] | 0.0156 ± 0.0072
46 | CUUAUCCUCUGCUUCUACUGGGUUACCUAA | 0.157 ± 0.026
47 | CUUAACCUCUGGAUCUACUGGGUUAACCUAA | 0.115 ± 0.024
48 | CUUAUCCUCUGGAACUACUGGGUUACCUUA | 0.266 ± 0.073
49 | CUUAUCCUCUGGAUCUACUGGGUUACCUCA | 0.0902 ± 0.018
50 | CUUAAGGAGACCUAGAUCUGGGUAACCAAA | < 0.0001
51 | CUUAAGCUCUCGGAUCUACUGGGUUACCUAA | 0.064 ± 0.015
52 | CUUAAGCUCUGCAUCUACUGGGUUACCUAA | 0.0767 ± 0.016
53 | CUUAUCGUCUCGAUCUACUGGGUUACCUAA | 0.0585 ± 0.014
54 | CUUAAGCUCUGGAUCUUGUGGGUUACCUAA | 0.00903 ± 0.0046
55 | CUUAAGCUCUGGAUCUACUGGGUUUCCUAA | 0.107 ± 0.025
56 | CUUAUCCUCUGGUUCUACUGGGUAACCUAA | 0.268 ± 0.097
57 | CUUAAGCUCUGGAUCCACUGGGUUACCUAA | 0.0284 ± 0.0092
58 | CUUAUCCUCUGCAUCUACUGGGUUACGUAA | 0.483 ± 0.2
59 | CUUAAGCUCUGGAUCUAGUGGGAUACCUAA | 0.00824 ± 0.0045
60 | CUUAAGGUCUGGAUCUACUGGGAAACCUAA | 0.0107 ± 0.0055
